# Measurements: PubChem BioAssay AID504332 (National Center for Advancing Translational Sciences (NCATS), 2011)
# The whole screen tested about 350,000 compounds, of which about 31,000 (8.9%) were called active. Entries that show only a call come without a potency. Not shown: some 15% with an inconclusive outcome. The sample as a whole holds a higher share of actives than the screen did. Values without a mark were called inactive. Calls follow the shape of the dose curve; as a rule, active = well fitted inhibition curve with a large enough effect; inconclusive = small, poorly fitted or top-dose-only effect; inactive = no such curve, though single readings can be large or run the other way.
# Target: Histone-lysine N-methyltransferase EHMT2 (Homo sapiens) (UniProt Q96KQ7)
# Test: qHTS Assay for Inhibitors of Histone Lysine Methyltransferase G9a; also: nearly all actives have a fitted effect of over 75% in size
# Conditions: G9a H3K9 monomethylation, AlphaScreen, 2 h; series mostly up to 59 µM
# From the text: Methylated lysines, on the N-terminal tails of histone proteins serve as epigenetic markers to recruit factors that can then modify local chromatin structure to lead to functional consequences. G9a and other members of the SUV39 family of the SET domain-containing superfamily of histone lysine methyltransferases (HMT) have been identified to specifically methylate Lys9 of histone H3 (H3K9). G9a catalyzes the mono- and di-methylation of H3K9 in mammalian euchromatic regions, where the resulting H3K9me2 is indicative of transcriptional repression. […] The inhibition of G9a will result in transcriptional activation and work synergistically with DNA methyltransferase and histone deacetylase inhibitors, to kill cancer cells. This qHTS assay for identification of G9a inhibitors is a chemiluminescence based AlphaScreen (PerkinElmer). Methylation of biotinylated-histone peptide is measured through specific antibody-based detection, in conjunction with streptavidin-coated donor and anti-IgG antibody-coated acceptor beads. The method is particularly well suited for detection of inhibitors acting by the desired histone peptide competitive mechanism and is applicable to testing other HMTs. Although AlphaScreen has significant advantages with its utility in a variety of epigenetic target assays, the primary screening data provided in this deposition should be used with caution due to the prevalence of screening artifacts. An AlphaScreen counterscreen is highly recommended to be run against any putative actives to eliminate non specific artifacts. Alternatively, one can use other AlphaScreen assays in PubChem to filter out promiscuous hits. Quinn et al. A chemiluminescence-based method for identification of histone lysine methyltransferase inhibitors. Mol Biosyst 6(5): 782-8. 2010. PMID: 20567762 [2] Baell,Holloway. New substructure filters for removal of pan assay interference compounds (PAINS) from screening libraries and for their exclusion in bioassays. J Med Chem. 53(7):2719-40. 2010. PMID: 20131845 NIH Molecular Libraries Probe Production Network [MLPCN] NIH Chemical Genomics Center [NCGC] Structural Genomics Consortium (SGC) NIH Grant: 5U54 MH084681-02
# To each well of a 1,536w plate, 2ul of HMT enzyme (final 20nM) were added, using a nanoliter dispenser. The G9a- and GLP-inhibitor BIX-01294 (CID: 25150857) are used as an intraplate control, with a 16-point titration in duplicate. A Kalypsys pin-tool transferred 23nl of library compound solution in DMSO to each well. Following a 15 min incubation of enzyme with compounds at room temperature, 1ul mixture of b-H3K9 peptide substrate (final 500nM) and SAM cofactor (final 20uM) were added. Reactions were allowed to proceed at room temperature for 2 hours. Methylated b-H3K9 peptide product was detected with 0.5 ug/mL rabbit polyclonal anti-monomethyl histone H3K9 antibody (Abcam Inc., Cambridge, MA) and 20 ug/mL each streptavidin-coated donor and anti-rabbit IgG acceptor AlphaScreen beads. Antibody and beads were added in a 1ul dispense, for a final volume of 4ul, and plates were incubated, protected from the light, for 10 min at room temperature. Microplates were then read on an EnVision multilabel plate reader using the 1,536 plate HTS AlphaScreen aperture (excitation time 80 ms, measurement time 240 ms).
# Potency is read from the fitted curve at half-maximal effect.
# Chain of Histone-lysine N-methyltransferase EHMT2 (Homo sapiens) (Q96KQ7 913-1193 limits assumed): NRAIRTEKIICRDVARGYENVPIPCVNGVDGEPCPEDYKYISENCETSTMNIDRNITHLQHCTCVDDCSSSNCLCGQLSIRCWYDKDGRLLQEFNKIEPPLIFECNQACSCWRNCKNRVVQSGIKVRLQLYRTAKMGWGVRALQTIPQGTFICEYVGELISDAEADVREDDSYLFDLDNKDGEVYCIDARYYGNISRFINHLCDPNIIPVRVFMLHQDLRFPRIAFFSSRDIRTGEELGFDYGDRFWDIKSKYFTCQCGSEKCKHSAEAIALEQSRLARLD
Structure (SMILES),"activity, negative = inhibition",Potency
COc1ccc(-c2nc(Cn3c(=O)cc(C)c4c(C)nn(-c5ccccc5)c43)c(C)o2)c(OC)c1,,inactive
Cc1[nH]c2ccc(C(=O)N3CCN(C)CC3)cc2c1C,,inactive
O=C(Nc1nnc(CCOCCOCCc2nnc(NC(=O)c3ccco3)s2)s1)c1ccco1,,14.1 µM (active)
CCC(=O)c1cc(F)ccc1OCC(=O)Nc1ccc2c(c1)OCCO2,-5.64% [at 12.7 µM],
O=C(CSc1nnc(-c2cccnc2)n1Cc1ccco1)c1ccc(Cl)c(Cl)c1,,50.1 µM (active)
CC(=O)CC[C@@H](C)O[C@@H]1OC(C)[C@H](O)CC1O (some centres not stated),14.8% [at 2.33 µM],
CCCCCCn1nnc2sc(-c3ccccc3)cc2c1=O,,inactive
COc1ccccc1-n1c(-c2cc(-c3ccco3)[nH]n2)n[nH]c1=S,,2.82 µM (active)
C/C(=N\NC(=O)c1nc(C)cc(C)n1)c1ccccc1,,inactive
COc1ccccc1N1CCN(Cc2ccc(OC)c3ccccc23)CC1,,8.91 µM (active)
CC(C)c1ccc(NC(=O)c2ccc3c(O)c(S(=O)(=O)c4ccccc4)c(=O)[nH]c3c2)cc1,,inactive
COC(=O)C1=C(c2ccccc2)c2ccccc2S(=O)(=O)N1CC(=O)Nc1ccccc1C(F)(F)F,,inactive
Cc1cc2ccccc2n1CCNC(=O)c1ccc(F)cc1,,inactive
COc1ccccc1Oc1nc(-c2cccnc2)nc2ccccc12,7.82% [at 102 µM],
COc1ccc(-n2cnc3cc(C(=O)NC4CCCC4)ccc32)cc1,,inactive
Cc1ccc(/C=N/NC(=O)CN2CCN(Cc3ccccc3)CC2)s1,14.1% [at 102 µM],
C=C1c2c(Cl)ccc(O)c2C(O)=C2C(=O)[C@]3(O)C(O)=C(C(N)=O)C(=O)[C@@H](N(C)C)[C@@H]3[C@@H](O)C12 (some centres not stated),,7.94 µM (active)
CC(C)c1ccc(NC(=O)C2CCN(c3nc(-c4ccc(C(C)C)cc4)no3)CC2)cc1,,inactive
COc1ccccc1C(=O)NC(=O)COC(=O)C1CC1,,inactive
O=S(=O)(NCC1CCCO1)c1ccc2ccccc2c1 (configuration not stated),,inactive
CCCNC(=O)CSc1nc(Cc2ccccc2)nc2ccccc12,,inactive

Structure (SMILES),"activity, negative = inhibition",Potency
Cc1cccc(N2C(=O)c3ccc(C(=O)Nc4cccc(C(=O)O)c4)cc3C2=O)c1,-31.2% [at 102 µM],
N#Cc1c(Cl)nc(-c2cccnc2)nc1-c1ccccc1,-10.7% [at 2.33 µM],
CC(=O)c1ccc(S(=O)(=O)NCCC(=O)N2CCN(c3ccccn3)CC2)cc1,-0.0681% [at 12.7 µM],
Cc1ccc2c(CSc3nncs3)cc(=O)oc2c1,,50.1 µM (active)
COc1ccc(CCNC(=O)c2ccc(-n3c(C)cc4c3CCCC4)cc2)cc1OC,,inactive
C=CCN1C(=NC(=O)COc2ccccc2)SC2CS(=O)(=O)CC21 (configuration not stated),,inactive
CNC(=O)c1ccc(-c2nc(CN3CCc4ccccc43)c(C)o2)cc1,-0.994% [at 12.7 µM],
CS(=O)(=O)N(CC(=O)Nc1ccc(F)cc1F)c1cccc([N+](=O)[O-])c1,,inactive
O=C(Nc1ccc(OC(F)(F)F)cc1)c1cc2c(=O)n3ccccc3nc2s1,,inactive
COC(=O)c1[nH]c2ccc(Br)cc2c1NC(=O)Oc1ccccc1,,11.2 µM (active)
O=C(CSc1ccc(-c2ccc(-n3cccn3)cc2)nn1)Nc1ccc([N+](=O)[O-])cc1,,15.8 µM (active)
O=c1c2cc(-c3ccccc3)sc2nc2n1N=C(c1cccs1)CS2,,11.2 µM (active)
CCn1c(CSCc2c(Cl)cccc2Cl)n[nH]c1=S,,2.82 µM (active)
CCOc1ccc(Nc2ncnc3scc(-c4ccc(OC)cc4)c23)cc1,2.22% [at 12.7 µM],
COc1ccc(CNC(=O)[C@H](Cc2c[nH]c3ccccc23)NC(C)=O)cc1OC,,inactive
Cc1ccc(NC(=O)CN(C)C(=O)c2cccc(S(=O)(=O)N3CCCC3)c2)cc1,,inactive
CC1(C)Cc2c(sc(NC(=O)C(=O)N3CCOCC3)c2C#N)CO1,,35.5 µM (active)
O=C(C1=C(O)C(=O)N(Cc2ccccc2)C1c1ccco1)c1ccco1 (configuration not stated),0.744% [at 12.7 µM],
Cc1ccc(S(=O)(=O)N2CCCCC2)cc1NC(=O)c1cccnc1,,inactive
Cc1cc(/C=N/NC(N)=O)c(C)n1C1CCCCC1,,50.1 µM (active)
O=C(CN1CCOCC1)Nc1ccc(NC(=O)CN2CCOCC2)c(Cl)c1,,inactive

Structure (SMILES),"activity, negative = inhibition",Potency
COc1ccccc1C(CNC(=O)c1cccc(S(=O)(=O)Nc2ccc(F)cc2)c1)N(C)C (configuration not stated),17.4% [at 12.7 µM],
CCOCCCNC(=O)c1cc2c(=O)n3ccccc3nc2s1,,inactive
Cc1ccc(-n2c(SCC(=O)Nc3cccc(F)c3)nc3c(oc4ccccc43)c2=O)cc1C,,inactive
COc1ccc(-c2cc(-c3ccc(F)cc3)nc3c2COc2ccccc2-3)cc1,,inactive
CCOC(=O)c1c(C)[nH]c(C)c1S(=O)(=O)N1CCCC(C(=O)NCc2ccccc2Cl)C1 (configuration not stated),,inactive
CCOc1ccc(-c2cc3nc(C4CCN(C(=O)OC(C)(C)C)CC4)c(C(=O)Nc4cccc(CC)c4)cn3n2)cc1,,inactive
O=C1CC(c2ccc(F)cc2F)c2cc3c(cc2N1)OCO3 (configuration not stated),,inactive
CN(NS(=O)(=O)c1cccs1)c1ncc(C(F)(F)F)cc1Cl,,inactive
O=[N+]([O-])c1ccc(N2CCN(CC(O)COc3ccccc3)CC2)cc1 (configuration not stated),-0.815% [at 102 µM],
O=C(COC(=O)c1ccccc1Br)Nc1nnc(-c2ccccc2)o1,-5.03% [at 102 µM],
COc1ccc(CNC(=O)CSc2nc3ccccc3nc2Cc2ccccc2)cc1,,inactive
Cn1c(=O)n(C)c2cc(C(=O)Nc3ccc4c(c3)OCO4)ccc21,,inactive
COc1ccccc1N1CCN(CC(=O)NC(=O)NCc2ccco2)CC1,6.46% [at 102 µM],
COc1cccc(C2CC(c3cccs3)=NN2C(=O)CSC2=NCCS2)c1OC (configuration not stated),-1.42% [at 102 µM],
COc1ccccc1CNC(=O)CCCN1C(=O)NC2(CCCC2)C1=O,-40.6% [at 102 µM],
CC(=O)Nc1ccc(S(=O)(=O)NNC(=O)CCc2ccccc2)cc1,-29% [at 12.7 µM],
Cc1ccc(NC(=O)CN(C)C(=O)COC(=O)C(C)(C)Oc2ccc(Cl)cc2)cc1,,inactive
FC(F)(F)c1ccc2nnc(-c3c(Cl)cccc3Cl)n2c1,,44.7 µM (active)
CCCCSc1nc2ccccc2[nH]1,,inactive
COc1cccc(C(=O)CC(=O)C(=O)Nc2ccc([N+](=O)[O-])cc2C)c1,-37.1% [at 102 µM],
